KB-V1 MDR tox = kills drug-selected multidrug resistant KB-V1 cells; KB-V1 MDR cells viability, CellTiter-Glo, 72 h; Potency, µM (highest dose often 46.1 µM), usual class: cytotoxic; 3.4% of 400,000 active; further: potency means the concentration at half of the fitted maximal effect; nearly all actives have a fitted effect of over 60% in size
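Cytotoxicity via CellTiter-Glo luminescence after 72 h compound exposure at 37 degrees C. Cells: drug-selected KB-V1 line, DMEM phenol-red free plus 10% FBS. Compounds tested at multiple concentrations; normalized data fitted to concentration-effect curves.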
HT1080 IDH1KD tx = kills HT-1080 cells with IDH1 knockdown | 2% of 360,000 active | Potency, µM (series often up to 46.1 µM), without a hit: at the top dose activity, negative = toxicity, most hits filed as cytotoxic | HT-1080 IDH1 knockdown viability, ATP luminescence, 48 h;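 further: potency means the concentration at half of the fitted maximal effect; 0% = DMSO wells and -100% = cell-free medium wells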
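Luminescent ATP read-out (CellTiter-Glo, 10 min at room temperature) after 48 h compound exposure at 37 °C gave viability of IDH1-knockdown HT-1080 cells. Activity was normalised to DMSO and cell-free wells, then fitted as concentration-response curves.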
KB-3-1 cytotox = KB-3-1 parental cell cytotoxicity; KB-3-1 viability, CellTiter-Glo ATP luminescence, 72 h; Potency, µM (highest dose often 46.1 µM), most hits filed as cytotoxic; 1.4% of 400,000 active; further: potency means the concentration at half of the fitted maximal effect; nearly all actives have a fitted effect of over 60% in size
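72 h, 37 °C compound treatment of KB-3-1 parental cells; CellTiter-Glo added, 10 min, luminescence read. Data corrected against DMSO-only plates and normalized before curve fitting.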
HT1080-NT tox = kills 2HG-producing HT-1080-NT fibrosarcoma cells | HT-1080-NT fibrosarcoma viability, CellTiter-Glo ATP luminescence, 48 h | 1.6% of 360,000 active | Potency, µM (highest dose often 46.1 µM), for inactives: at the top dose activity, negative = less viability, most hits filed as cytotoxic;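 further: NT is the 2HG producing partner of a matched IDH1 knockdown line; potency means the concentration at half of the fitted maximal effect; 0% = DMSO-treated cells and -100% = media-only wells without cells; nearly all actives have a fitted effect of over 55% in size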
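HT-1080-NT; 750 cells/well; 5% FBS RPMI; 48 h compound, 37 degrees C; CellTiter-Glo luminescence; curve fitting and curve-class assignment.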
IL1B secr inh = inflammasome signaling inhibition, IL-1 beta readout; THP-1 LPS/ATP IL-1B secretion, AlphaLISA, 16 h; active compounds read low; activity change, % at 57.5 µM; 4.7% of 360,000 active; AID 743279; in the data active means activity change below about -50%; inconclusive means mostly about -30% to -49%
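Secreted IL-1B measured by AlphaLISA bead assay after 16 h compound exposure of THP-1 cells; compounds (final up to 57.5 uM) added 1 h before LPS (250 ng/mL) and ATP (1.25 mM) stimulation; lower signal means less secretion.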
Numbers without * were called inactive; ! = a repeat was not active; [ ] = another dose, or the depositor's remark. Hits are enriched below; roughly 8.8% of the tested compounds scored in any of these assays. Unless noted, the call rests on the fitted dose curve; in most records, active means well fitted curve in the direction sought with a large enough effect; inconclusive means small, poorly fitted or top-dose-only effect, or another doubt; inactive means no such curve, though single readings can be large; an effect the other way counts as inactive or inconclusive. Unless noted, on the % scale 0 is the no-effect control and ±100 the full control effect.

Screening Cc1ccc(/C=N/n2cnc3sc4c(c3c2=O)CCCC4)o1 returned KB-V1 MDR tox inconclusive, HT1080 IDH1KD tx -13.8%, KB-3-1 cytotox inactive, HT1080-NT tox inconclusive and IL1B secr inh -57.7*.
Cn1cc([N+](=O)[O-])c(C(=O)Nc2ccc(-c3nc4ccccc4[nH]3)cc2)n1 was read as KB-V1 MDR tox inactive, HT1080 IDH1KD tx inconclusive, KB-3-1 cytotox inconclusive, HT1080-NT tox inconclusive and IL1B secr inh -12.0.
Screening CCCCN(C)C(=O)c1ccc(Nc2nc(C(N)CCc3ccccc3)cs2)nc1 (stereo unspecified) returned KB-V1 MDR tox inactive, HT1080 IDH1KD tx 23.1µM*, KB-3-1 cytotox inconclusive, HT1080-NT tox 18.4µM* and IL1B secr inh -11.2.
Screening O=C(CC1C=CCC1)Nc1ccccc1 (stereo unspecified) returned KB-V1 MDR tox inactive, HT1080 IDH1KD tx -0.6%, KB-3-1 cytotox inactive, HT1080-NT tox 4.1% and IL1B secr inh -17.1.
CSCCC(NS(=O)(=O)c1ccc(Cl)cc1)C(=O)OCc1c(Cl)cccc1Cl (stereo unspecified) was read as KB-V1 MDR tox 7.31µM*, HT1080 IDH1KD tx -8.8%, KB-3-1 cytotox inconclusive, HT1080-NT tox -4.6% and IL1B secr inh 36.1.
CCN(CC)Cc1c(C(=O)N/N=C/c2ccccn2)nnn1-c1nonc1N was read as KB-V1 MDR tox inactive, HT1080 IDH1KD tx -1.9%, KB-3-1 cytotox inactive, HT1080-NT tox 0.2% and IL1B secr inh 37.1.
CC(C)CN1CCC(=O)N([C@H](CSc2ccccc2)Cc2ccccc2)CC1 was read as KB-V1 MDR tox 13µM*!, HT1080 IDH1KD tx -9.4%, KB-3-1 cytotox inconclusive, HT1080-NT tox -1.0% and IL1B secr inh -16.9.
For CCCN(C(=O)c1cccs1)c1nnc(-c2ccncc2)s1 the results were KB-V1 MDR tox inactive, HT1080 IDH1KD tx 12.9%, KB-3-1 cytotox inactive, HT1080-NT tox 19.0% and IL1B secr inh -50.4*.
O=C(c1cccc2ccccc12)N1CCN=C1SCc1ccc([N+](=O)[O-])cc1 was read as KB-V1 MDR tox inactive, HT1080 IDH1KD tx -0.4%, KB-3-1 cytotox inactive, HT1080-NT tox -1.1% and IL1B secr inh -64.8*.
For Cc1c(C)c2c(cc(C)c3c(-c4ccccc4)coc32)oc1=O the results were KB-V1 MDR tox inactive and KB-3-1 cytotox inactive.
For Cc1cc(C)c(Cn2c(CCNC(=O)c3ccco3)nc3ccccc32)c(C)c1 the results were KB-V1 MDR tox inactive and KB-3-1 cytotox inactive.
Cn1cccc([N+](=O)[O-])c1=O was read as KB-V1 MDR tox inactive, HT1080 IDH1KD tx -2.8%, KB-3-1 cytotox inactive, HT1080-NT tox 2.3% and IL1B secr inh -17.5.
Cc1nn(C)c(C)c1CN(C)S(=O)(=O)c1ccc(F)cc1 was read as KB-V1 MDR tox inactive, HT1080 IDH1KD tx inconclusive, KB-3-1 cytotox inactive, HT1080-NT tox -13.0% and IL1B secr inh 27.8.
Screening O=C(CSc1nnc(SCc2cccc3ccccc23)s1)Nc1ccc(C(=O)O)cc1 returned KB-V1 MDR tox inactive, HT1080 IDH1KD tx inconclusive, KB-3-1 cytotox inactive, HT1080-NT tox 16.0% and IL1B secr inh 12.9.
Screening Cc1cc2c(cc1C)NC(C)CC(=O)N2 (stereo unspecified) returned KB-V1 MDR tox inactive, HT1080 IDH1KD tx 8.0%, KB-3-1 cytotox inactive, HT1080-NT tox 13.3% and IL1B secr inh -1.1.
For CCC(C)(C)NC(=O)c1cc(S(=O)(=O)N2CCCCC2)ccc1N1CCOCC1 the results were KB-V1 MDR tox inactive, HT1080 IDH1KD tx -6.1%, KB-3-1 cytotox inactive, HT1080-NT tox 6.2% and IL1B secr inh 3.4.
`COc1cccc(S(=O)(=O)NCc2ccc(C(=O)Nc3ccc(Cl)c(Cl)c3)cc2)c1` gave KB-V1 MDR tox inactive, HT1080 IDH1KD tx -19.7%, KB-3-1 cytotox inconclusive, HT1080-NT tox -11.9% and IL1B secr inh -19.0.
COc1cc(NC(=O)CC(C)S(=O)(=O)c2ccc3c(c2)CCN3C(C)=O)cc(OC)c1OC (stereo unspecified) was read as KB-V1 MDR tox inconclusive and KB-3-1 cytotox inactive.
Screening CC(C)OC(=O)C(NC(=O)c1ccccc1)=C1CCCCC1 returned KB-V1 MDR tox 20.6µM*, HT1080 IDH1KD tx 7.6%, KB-3-1 cytotox inactive, HT1080-NT tox 8.9% and IL1B secr inh -7.1.
Screening Cc1ccccc1OCC(=O)Nc1ccc(Cc2ccncc2)cc1 returned KB-V1 MDR tox inactive, HT1080 IDH1KD tx -17.8%, KB-3-1 cytotox inactive, HT1080-NT tox -17.6% and IL1B secr inh -76.7*.
`COc1cc(/C=C2/CC/C(=C/c3ccc(O)c(OC)c3)C2=O)ccc1O` gave KB-V1 MDR tox inconclusive, HT1080 IDH1KD tx 20.6µM*, KB-3-1 cytotox inconclusive, HT1080-NT tox 18.4µM* and IL1B secr inh -17.4.
For COc1ccc(/C=C/C(=O)c2ccc3c4c(cccc24)CC3)cc1 the results were KB-V1 MDR tox inconclusive, HT1080 IDH1KD tx inconclusive, KB-3-1 cytotox inconclusive, HT1080-NT tox -9.4% and IL1B secr inh -78.3*.
`OC1CCCN(c2c3c(nc4cc(-c5cccc(Cl)c5)nn24)CCC3)C1` (stereo unspecified) gave KB-V1 MDR tox 16.4µM*, HT1080 IDH1KD tx -17.9%, KB-3-1 cytotox inactive, HT1080-NT tox inconclusive and IL1B secr inh -101.7*.
`CCCCOc1cccc(/C=N/NC(=O)c2csc(C)c2C)c1` gave KB-V1 MDR tox inactive, HT1080 IDH1KD tx -21.2%, KB-3-1 cytotox inactive, HT1080-NT tox -16.9% and IL1B secr inh inconclusive.
`CCOc1ccc(S(=O)(=O)N2CCC(C(=O)N3CCOCC3)CC2)cc1C` gave KB-V1 MDR tox inactive, HT1080 IDH1KD tx 0.5%, KB-3-1 cytotox inactive, HT1080-NT tox 2.2% and IL1B secr inh -4.1.
For CCOC(=O)c1cccc(Nc2ncnc3ccccc23)c1 the results were KB-V1 MDR tox 11.6µM*, HT1080 IDH1KD tx 1.9%[9.24 µM], KB-3-1 cytotox inactive, HT1080-NT tox -11.9% and IL1B secr inh -9.5.
For Oc1ccc(Oc2ccc(Oc3ccc(O)cc3)cc2)cc1 the results were KB-V1 MDR tox inconclusive, HT1080 IDH1KD tx -28.7%, KB-3-1 cytotox inactive, HT1080-NT tox -21.5% and IL1B secr inh 53.7.
`CCN(CC(=O)NCc1ccncc1)S(=O)(=O)c1ccccc1` gave KB-V1 MDR tox inactive, HT1080 IDH1KD tx 4.2%, KB-3-1 cytotox inactive, HT1080-NT tox -0.9% and IL1B secr inh 14.7.
For Cc1cc(F)ccc1S(=O)(=O)N1CCCOC1CNC(=O)C(=O)NC1CCCC1 (stereo unspecified) the results were KB-V1 MDR tox inconclusive, HT1080 IDH1KD tx 2.7%, KB-3-1 cytotox inactive, HT1080-NT tox 1.8% and IL1B secr inh 29.5.
